Compounds with a hit are over-represented: about 2.4% of the library has one in this group of screens.
D2 ag-1 = Beta-Arrestin HTS for Positive Allosteric Modulators of the Human D2 Dopamine Receptor: Agonists | DiscoveRx PathHunter D2 beta-arrestin, luminescence, 90 min; 100% = 57 uM dopamine signal | activation, % (test concentration not listed) | actives 0.084% (n = 360,000) | AID 624465, 2012; in the data active means activation above about 40%; inconclusive means between about 15% and that limit
Target sequence (P14416 whole entry, looked up): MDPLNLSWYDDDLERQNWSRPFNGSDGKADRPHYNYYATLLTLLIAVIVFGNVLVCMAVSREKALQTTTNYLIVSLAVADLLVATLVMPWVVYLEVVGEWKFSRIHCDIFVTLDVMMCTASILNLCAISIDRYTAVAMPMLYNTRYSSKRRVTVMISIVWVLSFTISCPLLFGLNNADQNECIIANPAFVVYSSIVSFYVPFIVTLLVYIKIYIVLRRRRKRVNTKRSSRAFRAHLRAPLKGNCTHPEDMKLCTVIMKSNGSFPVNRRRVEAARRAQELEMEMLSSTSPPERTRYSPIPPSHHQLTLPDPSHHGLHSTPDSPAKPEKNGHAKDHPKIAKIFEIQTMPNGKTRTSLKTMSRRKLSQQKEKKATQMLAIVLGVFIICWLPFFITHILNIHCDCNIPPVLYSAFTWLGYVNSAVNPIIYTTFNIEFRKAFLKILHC
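DiscoveRx PathHunter D2 beta-arrestin cells (2,100/well) attached overnight, then compound-stimulated 90 min at 37 C in HBSS/10 mM HEPES/0.1% Tween-20 buffer; beta-galactosidase complementation read by luminescence after 1 h at ambient temperature. Dopamine 57 uM final (EC100) as control.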
D2 ag-2 = HTS Assay for Allosteric Agonists of the Human D2 Dopamine Receptor: Primary Screen for Agonists. D(2) dopamine receptor (Homo sapiens), P14416. activation, % at 2 µM. HEK293 T-REx D2 cells, calcium flux agonist mode. actives 0.53% (n = 340,000);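 active means activation over 3 SD above normal in the single-dose calcium agonist read, cut at about 30% in these data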
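Agonism scored from kinetic calcium signal (1 read/sec, 180 s) following compound pin transfer, after a 10 s baseline. Cells: HEK293 Trex line expressing inducible D2 receptor coupled to calcium, dye-loaded after overnight culture at 30 C.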
D2 PAM-1 = Beta-Arrestin HTS for Positive Allosteric Modulators of the Human D2 Dopamine Receptor: Potentiators; DiscoveRx D2 beta-arrestin cells, luminescence, 90 min; 100% = 57 uM dopamine signal; potentiation, % (test concentration not listed); actives 0.23% (n = 360,000); in the data active means potentiation above about 50%; inconclusive means mostly about 30% to 49%
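PathHunter beta-arrestin assay in DiscoveRx D2 cells. Compounds were added with an EC20 of dopamine (50 nM final) for 90 min at 37 deg C. Luminescence was read 1 h after detection reagent, with 57 uM dopamine as the EC100 control.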
D2 antagonist = HTS Assay for Allosteric Antagonists of the Human D2 Dopamine Receptor: Primary Screen for Antagonists. HEK293 TREx D2 cells, calcium flux, dopamine EC80. inhibition, % at 10 µM. actives 2% (n = 340,000). AID 485344, 2010; in the data active means inhibition above about 30%; inactive means below that, where a call was filed
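Dopamine at EC80 is the agonist stimulus; test compounds precede it by 180 s. Calcium flux read kinetically in a force-coupled, inducible HEK293 T-REx D2 cell line.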
D2 PAM-2 = HTS Assay for Positive Allosteric Modulators of the Human D2 Dopamine Receptor: Primary Screen for Potentiators; D(2) dopamine receptor (Homo sapiens), P14416; HEK293 T-REx D2, calcium flux, EC20 dopamine potentiation; AID 485347, 2010; potentiation, % at 10 µM; actives 0.34% (n = 340,000);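 active means potentiation over 3 SD above the plate norm, cut at about 30% in these data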
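Potentiation of an EC20 dopamine calcium response is measured in a force-coupled, tetracycline-inducible Hek293 Trex D2 line. Compound-only kinetic reads over 180 s flag agonists before dopamine addition.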
A number is an active result; i = inactive; ? = inconclusive; nt = no result shown.

SMILES	D2 ag-1	D2 ag-2	D2 PAM-1	D2 antagonist	D2 PAM-2
CCCCC(=O)Nc1ccc(OCc2cc(=O)n3ccc(C)cc3n2)cc1	nt	i	nt	nt	i
Cc1ccc(-c2nn(-c3ccccc3Cl)cc2C(=O)NCC2CCCO2)cc1 (stereo unspecified)	i	i	i	31	i
Cc1cccc(OCC(=O)N/N=C/CC(C)c2ccccc2)c1C (stereo unspecified)	i	i	i	i	i
CCCCCC(=O)Nc1cc(N(C)C)nc2ccccc12	i	i	i	35	i
Nc1nc(NCc2ccco2)nc(N2CCCC2)c1[N+](=O)[O-]	i	i	i	i	i
COc1cc([N+](=O)[O-])c(C(=O)N2CCOCC2)c([N+](=O)[O-])c1	i	i	i	i	i
COCCCNc1nc2c(c(=O)n(C)c(=O)n2C)n1Cc1cccc(OC)c1	i	i	i	40	i
N#Cc1c(C(F)(F)F)cc(-c2ccccc2Cl)[nH]c1=O	i	i	i	44.4	i
CCCOc1ccc(C(=O)NNC(=S)NC(=O)CC)cc1	i	i	i	72	i
CC1=Nc2ccccc2/C1=C/c1nc(-c2ccc(C)s2)oc1O	i	nt	i	nt	nt
COc1ccccc1-c1ccc(/C=C2/C=C(CC(C)C)OC2=O)o1	i	i	i	33	i
CCCN1CCN(C(=O)Nc2cccc(C(F)(F)F)c2)CC1	i	i	i	51.6	i
COc1ccc(NC(=O)C2CCCN2S(=O)(=O)c2ccc(F)cc2)cc1 (stereo unspecified)	i	i	i	30	i
Cc1ccc(NC2=C(NCCO)C(=O)c3ccccc3C2=O)cc1	i	i	60	i	i
ONC(=Nc1ccccc1)c1ccc(Cl)cc1	i	i	i	i	i
O=C(NC1CC(=O)N(c2ccc(F)cc2)C1)c1ccco1 (stereo unspecified)	nt	i	nt	nt	nt
COc1ccccc1CNC(=O)N[C@@H](Cc1ccccc1)C(=O)O	i	i	i	37.0	i
OCCC1CN(Cc2cccc3nccnc23)CCN1C1CCCC1 (stereo unspecified)	i	i	i	i	i
O=C(NCc1ccccc1)C(=O)NCC(c1ccco1)N1CCN(c2ccccc2F)CC1 (stereo unspecified)	i	i	i	i	i
COc1cc(NC(=O)C2CCCN2S(=O)(=O)c2ccc3c(c2)CC(C)N3C(C)=O)cc(OC)c1 (stereo unspecified)	i	nt	i	nt	nt
O=C(CCCc1ccccc1)Nc1ccnn1C1CCN(Cc2ccc(Cl)cc2)CC1	i	i	i	35.4	i
CCOC(=O)CNC(=O)N1C[C@H]2CON(C)[C@H]2C[C@H]1c1ccccc1Br	i	nt	i	nt	nt
C/C(=N\NC=O)c1ccncc1	i	i	i	i	30
Cn1cnc2c(=O)oc3ccc(S(=O)(=O)N4CCN(c5cccc(Cl)c5)CC4)cc3c21	nt	i	nt	nt	nt
COc1ccc(-c2[nH]ncc2CN2CCC(C(=O)c3ccc(F)cc3)CC2)cc1	i	i	i	83	i
SMILES	D2 ag-1	D2 ag-2	D2 PAM-1	D2 antagonist	D2 PAM-2
COc1cccc(-n2c(=O)c3sccc3n(CC(=O)NC3CCCC3)c2=O)c1	i	i	i	i	i
Cc1ccc(Nc2nc(N)nc(N)c2S(=O)(=O)c2ccccc2)cc1	nt	i	nt	nt	i
COc1ccc(C(=O)NCC(C)C)c(OC)c1	i	i	i	i	44
Cc1cc2cc(CNC(=O)c3cccs3)ccc2n1C	i	51.9	i	i	i
COCCN(C(=O)CNC(=O)c1ccco1)C(C(=O)NC1CCCC1)c1ccccc1F (stereo unspecified)	i	i	i	i	i
N/C(=N\OS(=O)(=O)c1ccccc1)c1ccncc1	?	i	96	i	i
Cc1oc2c(c1C(=O)Nc1cccc(Br)c1)C1=NCCN1C=N2	nt	i	nt	nt	nt
C=CCN(C)CC/C=C1\c2ccccc2CSc2ccccc21	i	i	i	68	i
S=C(Nc1ccc(Cl)cc1)NC1CC2CCC(C1)N2Cc1ccccc1 (stereo unspecified)	i	i	i	93.3	i
Cc1ccc(NC(=O)/C=C/c2cccc(C(F)(F)F)c2)cc1	i	i	i	68.5	i
CCOC(=O)c1c(NC(=O)COC(=O)CNC(=O)c2ccc(Cl)cc2Cl)sc(C(=O)N(C)C)c1C	i	i	i	i	32
O=C1Cc2cc(CCN3CCN(c4nsc5ccccc45)CC3)c(Cl)cc2N1	nt	i	nt	84.1	i
CC(C)CN(C(=O)Cn1nnc(-c2ccc(Cl)cc2)n1)C1CCS(=O)(=O)C1 (stereo unspecified)	i	nt	i	nt	nt
CC(CCc1ccccc1)NC(=O)c1ccccc1 (stereo unspecified)	i	nt	i	nt	i
Cc1c(C(=O)N2CCCCC2)c(S(=O)(=O)NCc2ccc(Cl)cc2)c(C)n1C	i	i	i	48	i
Cc1ccc(/C=C/C(=O)NCCc2cccc(Cl)c2)o1	i	i	i	i	i
COc1cc(-c2nnc3sc(C4CCCCC4)nn23)cc(OC)c1OC	i	i	i	i	69
COc1ccc(CCNC(=O)c2cc3sc(Cl)cc3n2C)cc1OC	i	i	i	63	i
COc1ccc(C=NCCc2ccc(OC)c(OC)c2)cc1OC	i	nt	i	nt	nt
Cc1cccc(Nc2nc3c(c(=O)n(C)c(=O)n3C)n2Cc2ccccc2)c1	i	i	i	i	46
CCN(C(=O)CSc1nnnn1C)C1CCS(=O)(=O)C1 (stereo unspecified)	i	nt	i	nt	nt
CC(=O)C1=NOC(CNC(=O)c2c(-c3ccccc3Cl)noc2C)C1 (stereo unspecified)	i	i	i	i	31.7
O=C(NC1CC2CCCC(C1)N2Cc1ccccc1)c1ccc([N+](=O)[O-])cc1 (stereo unspecified)	i	i	i	86.6	i
S=c1[nH]c(-c2ccccc2)cn1/N=C/c1cccc2ccccc12	i	i	i	33.0	i
Cc1ccc(-c2cn(-c3ccccc3)c(SCC(N)=O)n2)cc1C	i	i	i	i	i
O=C(CC1SC(N2CCCCC2)=NC1=O)Nc1ccc(C(=O)O)cc1 (stereo unspecified)	i	i	i	i	i
CC(=O)N1c2ccc(S(=O)(=O)NCC3CCC(C(=O)Nc4cc(C)cc(C)c4)CC3)cc2CC1C (stereo unspecified)	nt	i	nt	nt	nt
COCCn1c(SCC#N)nnc1-c1ccc(OC)cc1	i	i	i	55	i

From PubChem
